# “And” between values parts separate entries of the source, which are not always exact repeats. Equal values may be shown once. Results filed as inconclusive are left out. Unmarked numbers belong to inactive results. The source made the active and inactive calls. The call rests on the fitted dose curve.
# Assay: qHTS assay to identify small molecule agonists of the hypoxia (HIF-1) signaling pathway - cell viability counter screen (AID 1224844); further: nearly all actives have a fitted effect of over 50% in size
# Settings: HRE-bla ME-180 viability, CellTiter-Glo luminescence, 17 h; series mostly up to 76.8 µM; activity change, negative = cytotoxicity: at the top concentration
# Text: National Center for Advancing Translational Sciences [NCATS]
# NIH Chemical Genomics Center [NCGC]
# U.S. Environmental Protection Agency [EPA]
# National Institutes of Environmental Health Sciences [NIEHS]
# National Toxicology Program [NTP]
# U.S. Food and Drug Administration [FDA]
# Hypoxia-inducible factor-1 (HIF-1) is the major hypoxia-regulated transcription factor that controls cellular responses to low oxygen concentration. HIF-1 is composed of two subunits: hypoxia responsive HIF-1-alpha and constitutively expressed HIF-1-beta, which is also known as aryl hydrocarbon receptor nuclear translocator. During hypoxic conditions, HIF-1-alpha heterodimerizes with HIF-1-beta and translocates into the nucleus where the HIF-1 complex binds to the hypoxia-response element (HRE) and activates expression of target genes such as VEGF (vascular endothelial growth factor). The HIF-1 pathway is essential to normal growth and development, and is involved in the pathophysiology of cancer, inflammation, and ischemia.
# Using a beta-lactamase reporter-gene under control of the hypoxia response element, a cell-based assay [CellSensor(TM) HRE-bla ME-180 from Life Technologies, Carlsbad, CA] was used to measure hypoxia-induced signaling. Tox21 10K library compounds were measured for their ability to induce the reporter gene activity. The cytotoxicity of the Tox21 compound library against HRE-bla ME-180 cell line was tested in parallel by measuring cell viability using CellTiter-Glo assay (Promega, Madison, WI) in the same assay wells.
# Tox21 Assay Protocol Summary:
# HRE-bla ME-180 cells were dispensed at 2,000 cells per well in 6 uL of assay medium containing 0.5% dialyzed FBS into black wall/clear-bottom 1536-well plates using a Multidrop Combi (Thermo Scientific, Waltham, MA) dispenser. After the assay plates were incubated at 37C and 5% CO2 for 5 hrs, 23 nL of compounds dissolved in DMSO, positive controls or DMSO only was transferred to each well of the assay plate using a Pintool station (Kalypsys, San Diego, CA). The assay plates were incubated at 37C and 5% CO2 for 17 hrs. One uL of LiveBLAzerTM B/G FRET substrate (CCF4-AM) (Life Technologies) was added to each well using a Flying Reagent Dispenser (FRD, Aurora Discovery, San Diego, CA). After 2 hr incubation at room temperature, fluorescence intensity (405 nm excitation, 460 nm and 530 nm emissions) was measured using an Envision plate reader (PerkinElmer, Shelton, CT). For cytotoxicity, 4 ul/well of CellTiter-Glo reagent was added into the assay plates using an FRD. After 30 min incubation at room temperature, the luminescence intensity was measured using a ViewLux plate reader (PerkinElmer).
# On the % scale 0 is the no-effect control and ±100 the full control effect; potency means the concentration at half of the fitted maximal effect.
Structure (SMILES),"activity change, negative = cytotoxicity",Potency
COc1ccc2c(c1OC)C(=O)O[C@H]2[C@@H]1c2cc3c(cc2CCN1C)OCO3,-1.31% [at 35.3 µM],
C[N+](C)(C)CCOC(=O)C(O)(c1ccccc1)c1ccccc1,0.481% [at 35.3 µM],
CCOc1cccc(C2(N3CCN(c4ccccc4)CC3)CCC(C)CC2)c1 (stereo not given),2.85%,
Cc1ccc2c(C)cccc2c1,-0.892%,
CCCCC(CC)COC(=O)c1c(Br)c(Br)c(Br)c(Br)c1C(=O)OCC(CC)CCCC (stereo not given),-9.74% [at 35.3 µM],
COC(=O)Cc1ccccc1,3.4%,
CCC1CCC(=O)O1 (stereo not given),-0.476%,
O=C1NC(=O)C(=O)C(=O)N1,7.3%,
O=C(O)C(F)(F)C(F)(F)C(F)(F)C(F)(F)C(F)(F)F,-12.1%,
CC(C)[C@@H](C(=O)O[C@@H](C#N)c1cccc(Oc2ccccc2)c1)c1ccc(Cl)cc1,,inactive
CCc1cnc(C2=NC(C)(C(C)C)C(=O)N2)c(C(=O)O)c1 (stereo not given),,inactive
[Cl-].[Cl-].[Hg+2],,43.5 µM (active)
Cc1nnc(-c2ccccc2)c(=O)n1N,6.33%,
CC(C)(C)NCC(O)c1cc(Cl)c(N)c(C(F)(F)F)c1 (stereo not given),6.3% [at 35.3 µM],
CCCN(CCC)c1c([N+](=O)[O-])cc(C(C)C)cc1[N+](=O)[O-],1.27%,
C[C@H](N)[C@H](O)c1ccc(O)c(O)c1,21% [at 35.3 µM],
CCCCCCCCCCCCN(C)C,-0.0199%,
C=CCOCC1CO1 (stereo not given),-2.02%,
Cc1nc(N(C)C)nc(OC(=O)N(C)C)c1C,1.7%,
C=CC(=O)NC(C)(C)CC(C)=O,-0.616%,

Structure (SMILES),"activity change, negative = cytotoxicity",Potency
CC(C)CCCCCCCOC(=O)c1ccccc1C(=O)OCCCCCCCC(C)C,-8.17%,
CCOP(=O)(SC(C)CC)N1CCSC1=O (stereo not given),1.45%,
COC1CC(=C(c2cccs2)c2cccs2)C[N+](C)(C)C1 (stereo not given),-2.26% [at 35.3 µM],
O=C(O)COc1cc(Cl)c(Cl)cc1Cl,,inactive
C[N+](C)(C)CC1CO1 (stereo not given),-15.9%,
CC(C)(C#N)C(C)(C)C#N,0.623%,
CCCCCCCCn1sccc1=O,,4.91 µM (active) and 3.63 µM (active)
O=C(Cc1ccccc1)c1ccccc1,1.84%,
Cc1ccccc1,6.08%,
O=C=NC1CCCCC1,0.265%,
CCOC(C(=O)OCCN(C)C)(c1ccccc1)c1ccccc1,-9.34% [at 35.3 µM],
CN[C@@H](C)[C@H](O)c1ccccc1,8.05% [at 35.3 µM],
CCOC(=O)c1cn2nc(OP(=S)(OCC)OCC)cc2nc1C,-0.392%,
CCC[N+](CCC)(CCC)CCC,6.52%,
CC[N+]1(CCOC(=O)C(O)(c2ccccc2)c2ccccc2)CCCCC1,-1.02% [at 35.3 µM],
CCc1ccccc1N,4.34%,
CCCC[N+](CCCC)(CCCC)CCCC,8.86%,
C=CCN1C[C@H](C)N([C@H](c2ccc(C(=O)N(CC)CC)cc2)c2cccc(OC)c2)C[C@H]1C,11.7% [at 35.3 µM],
C=CC(C)(CCC=C(C)C)OC(=O)c1ccccc1N (stereo not given),-3.54%,
CCCC[N+]1(C)[C@@H]2CC(OC(=O)[C@H](CO)c3ccccc3)C[C@H]1[C@@H]1O[C@@H]12 (stereo not given in full),-1.67% [at 35.3 µM],
